Bioassay records deposited in PubChem by National Center for Advancing Translational Sciences (NCATS).
LmPK inhibitor: LmPK (Leishmania mexicana) enzyme inhibition; hit rate 0.37% among 290,000; Potency, µM (titrated, usually from 57.5 µM), actives largely listed as inhibitors; Q27686; purified LmPK, Kinase-Glo ATP luminescence, 1 h
Target sequence (Q27686 whole entry, looked up): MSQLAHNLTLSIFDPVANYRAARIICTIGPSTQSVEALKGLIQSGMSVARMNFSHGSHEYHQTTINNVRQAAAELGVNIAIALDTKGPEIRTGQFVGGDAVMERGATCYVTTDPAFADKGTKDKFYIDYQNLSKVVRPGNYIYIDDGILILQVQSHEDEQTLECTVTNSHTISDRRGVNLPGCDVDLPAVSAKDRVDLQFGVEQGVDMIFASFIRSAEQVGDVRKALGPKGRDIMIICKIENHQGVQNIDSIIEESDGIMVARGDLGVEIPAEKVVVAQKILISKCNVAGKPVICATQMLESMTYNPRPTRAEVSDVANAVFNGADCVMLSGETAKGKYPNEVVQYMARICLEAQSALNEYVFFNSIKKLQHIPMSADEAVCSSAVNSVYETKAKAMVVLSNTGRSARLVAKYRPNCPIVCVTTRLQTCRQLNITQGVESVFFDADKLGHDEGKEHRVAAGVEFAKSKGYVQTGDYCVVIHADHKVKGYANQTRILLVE
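qHTS format; LmPK 0.1 nM; substrates PEP 0.5 mM and ADP 0.1 mM. One-hour room-temperature incubation, then coupled luciferase luminescence; 0.5 nM enzyme wells mark activation.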
Tb PYK inh: blocks Trypanosoma brucei pyruvate kinase; hit rate 0.12% among 410,000; TbPYK enzyme, Kinase-Glo Plus ATP luminescence, 45 min; Potency, µM (titrated, usually from 76.8 µM), actives largely listed as inhibitors; Q57TT1; also: nearly all actives have a fitted effect of over 50% in size
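Quantitative HTS: titrated library compounds versus trypanosomal pyruvate kinase in TEA buffer (pH 7.2) containing KCl, MgCl2, BSA and Tween-20. Reactions were initiated with ADP, 130 uM final. Kinase-Glo Plus luminescence was read after 45 min at RT.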
Shiga toxin inh: inhibitors of Shiga toxin in Vero cells; inhibition, % at 38.7 µM; AID 2315; hit rate 9.2% among 290,000; Vero cells, Shiga toxin protein synthesis inhibition reporter; in the data active = inhibition mostly above about 28%, no sharp cut-off; inactive = mostly below about 43%
FBPA Giardia inh: inhibitors of Giardia lamblia fructose-1,6-bisphosphate aldolase. A8B2U2. purified Giardia FBPA. Potency, µM (top dose mostly 59.6 µM), hits mostly inhibitors. hit rate 0.71% among 290,000. AID 2451; also: nearly all actives have a fitted effect of over 55% in size
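40 nM FBPA preincubated 10 min at RT with compound (up to 57.5 uM final), then substrate plus GAPDH/TPI/NAD/arsenate coupling and diaphorase/resazurin added. Fluorescence read after 20 min at RT, 525/598 nm.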
CHX counter: counter-screen hit for Shiga toxin inhibitors, cycloheximide; max response, %; AID 2314; cell reporter, cycloheximide protein synthesis inhibition counterscreen; hit rate 12% among 300,000; in the data active = max response mostly above about 13%, no sharp cut-off; inactive = mostly below about 14%; also: read at 38.3 µM for the half of the compounds with a filed dose
RE007 growth inh: less growth of the S. pombe RE007 Vpr strain; Potency, µM (series often up to 92.2 µM), usual class: inhibitors; hit rate 0.21% among 360,000; AID 651644; S. pombe RE007 Vpr strain, BacTiter-Glo ATP luminescence, 24 h; active = well fitted falling curve with a large enough effect; inconclusive = small, poorly fitted or top-dose-only effect; inactive = no such curve, though single readings can be large or run the other way; also: nearly all actives have a fitted effect of over 50% in size
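Fission yeast strain RE007, carrying one chromosomally integrated HIV-1 vpr copy, was seeded at OD 0.01 in PMG+AL medium with 23 nL pinned compound. After 24 h at 30 °C and 99% humidity, viability was read by BacTiter-Glo luminescence.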
Numbers stand for hits; i = inactive; ? = inconclusive; nt = not tested or not shown; [ ] = dose if it differs, or a comment. Many of the other results were omitted from the sample, so hits are more common in it than they were. Unless noted, calls follow the shape of the dose curve; as a rule, active = well fitted curve in the direction sought with a large enough effect; inconclusive = small, poorly fitted or top-dose-only effect, or another doubt; inactive = no such curve, though single readings can be large; an effect the other way counts as inactive or inconclusive.

SMILES	LmPK inhibitor	Tb PYK inh	Shiga toxin inh	FBPA Giardia inh	CHX counter	RE007 growth inh
CCCCOC(=O)c1ccc(NC(=O)c2cc(Cl)ccc2OC)cc1	i	i	i	i	i	i
CCc1ccc(OCC(=O)Nc2nnc(C3CCCC3)s2)cc1	i	i	i	nt	i	i
c1ccc2c(c1)oc1c(NCc3ccc4c(c3)OCO4)ncnc12	i	i	i	i	i	i
CC(C)COc1ccc(C(=O)Nc2ccc(SC(F)F)cc2)cc1	i	i	i	i	24	i
CC(=O)Nc1ccc(NS(=O)(=O)c2c(C(=O)N3CCC(C)CC3)c(C)n(C)c2C)cc1	nt	i	nt	nt	nt	nt
COc1ccc(CNC(=O)CCc2nnc3n(CC(C)C)c(=O)c4ccccc4n23)cc1	nt	i	nt	nt	nt	nt
Cc1nn2cc(-c3ccc(N)cc3)nc2s1	i	i	69.3	i	34.8	i
Cc1ccc(C)n1-c1ccc(-c2ccnc(N)n2)cc1	i	i	i	i	24.3	i
CCc1cccc(NC(=O)CNS(=O)(=O)c2ccc3nc(C)sc3c2)c1	nt	i	nt	nt	nt	nt
Cc1cccc(/C=C2\Oc3cc(OS(C)(=O)=O)ccc3C2=O)c1	i	i	i	i	26	i
Cc1ccc(C)c(N2CCN(C(=O)c3cc4cc5ccc(C)cc5nc4o3)CC2)c1	nt	i	nt	nt	nt	nt
O=c1c(-c2cccs2)nc2cncnc2n1C1CC1	nt	i	nt	i	nt	nt
O=C(O)/C=C/C(=O)NNc1ncnc2ccccc12	i	i	81	i	31	i
Fc1cccc(NC(=S)NCc2ccccn2)c1	i	i	94	i	50	i
COc1ccccc1C(=O)Nc1nnc(SCc2cc(=O)c3cc(Cl)ccc3[nH]2)s1	nt	i	nt	nt	nt	nt
Nc1nc(NCc2ccco2)nc(N2CCN(Cc3ccccc3)CC2)c1[N+](=O)[O-]	i	i	i	i	i	i
O=C(Nc1ccccc1)Nc1ccc(C(=O)N2CCCC2)cc1	15.8µM	?	44.5	i	19.0	i
Cc1c(Cl)cccc1NC(=O)N1CCC(CN2CCOCC2)CC1	nt	i	nt	nt	nt	nt
O=S(=O)(c1ccccc1)n1nc(-c2ccccc2)nc1NCc1ccco1	i	i	74	i	30	i
CCOC(=O)C1(CC2CCCCO2)CCN(Cc2cc(F)ccc2-n2cccn2)CC1 (configuration not stated)	i	i	i	i	27	i
CC1(C)C(CSc2nc3ccccc3[nH]2)C1(Cl)Cl (configuration not stated)	i	i	72.4	i	i	i
Brc1ccc(-c2noc(CCc3ccccc3)n2)o1	i	i	84	i	17	i
CC(C)c1ccc(N(C(=O)c2csnn2)C(C(=O)NC2CCCC2)c2ccncc2)cc1 (configuration not stated)	i	i	66	i	30	i
Cc1cccc(CC(=O)NCC2CCCCC2)c1	i	i	93	i	31	i
O=C(COC(=O)c1ccc(S(=O)(=O)NCc2ccco2)cc1)c1ccccc1	i	i	i	i	i	i
SMILES	LmPK inhibitor	Tb PYK inh	Shiga toxin inh	FBPA Giardia inh	CHX counter	RE007 growth inh
CCc1cccc(NC(=O)C2CCCN2S(=O)(=O)c2ccc3c(c2)CC(C)N3C(C)=O)c1 (configuration not stated)	i	i	i	i	i	i
CS(=O)(=O)N1N=C(c2ccc(Br)cc2)CC1c1cccs1 (configuration not stated)	i	i	48	i	32	i
Cc1ccc2cc(C#N)c(N3CCN(C)CC3)nc2c1	i	i	i	i	i	i
COc1ccc(/C=N/Nc2ccccn2)cc1O	?	i	69.7	i	45.8	i
Cc1ccc(/C(=N/Nc2nc3ccccc3s2)C2=C(O)c3ccccc3C2=O)cc1	i	i	43.7	i	i	i
CCC(C)c1ccc(NC(=S)NN2CCOCC2)cc1 (configuration not stated)	i	i	87	i	42	i
O=C(COc1ccc(/C=N/NC(=O)c2ccccc2O)cc1)Nc1ccccc1	i	i	i	i	i	i
O=C(COC(=O)CCN1C(=O)C2CC=CCC2C1=O)Nc1ccc([N+](=O)[O-])cc1 (configuration not stated)	nt	i	nt	nt	nt	i
CC1CC(C)CN(c2ccc([N+](=O)[O-])nc2)C1 (configuration not stated)	i	i	i	i	17	i
COc1ccc(OC)c(-c2csc(-c3c(N)c(C(=O)c4ccc(Cl)cc4)n4ccccc34)n2)c1	nt	i	nt	nt	nt	nt
CCOC(=O)C1(CC2CC2)CCN(C(=O)c2ocnc2C)CC1	i	i	75.7	i	43.5	i
O=C(NCC[C@@H]1CC[C@@H](NS(=O)(=O)Cc2ccccc2)[C@@H](CO)O1)C1CC1	nt	nt	nt	nt	nt	i
C[C@H](CO)N1C[C@H](C)[C@@H](CN(C)S(=O)(=O)c2ccccc2)Oc2c(NS(=O)(=O)c3ccccc3)cccc2C1=O	nt	i	nt	nt	nt	i
C[C@H](CO)N1C[C@H](C)[C@H](CN(C)S(=O)(=O)c2ccc(Cl)cc2)OCc2ccccc2-c2c(n(C)c3ccccc23)C1=O	nt	i	nt	nt	nt	i
COc1cc(/C=N/Nc2nn3cnnc3c3ccccc23)ccc1O	7.9µM	i	i	?	i	i
COc1ccc(Cc2nc3ccc(C(=O)N(C)CCn4ccnc4)cc3o2)cc1OC	i	i	63	i	77	i
COc1ccc2[nH]cc(CCNc3ccnc(-c4ccccc4C)n3)c2c1	nt	nt	nt	i	nt	nt
Nc1c(Cl)c(Cl)c(Cl)c(Cl)c1Cl	nt	i	nt	nt	nt	nt
CN(C)c1cccc(C(=O)Nc2ccc(-c3nc4ccccc4s3)cc2)c1	nt	i	nt	nt	nt	nt
N#C/C(=C\c1ccc(OCc2cccc(C(=O)O)c2)cc1)C(=O)NCc1ccco1	i	i	101	i	52	i
C/C(=N/OCc1ccc(Br)cc1)c1ccccn1	i	i	60	i	26	i
CN(C)/C=C1\SC(=S)N(c2ccc(Br)cc2)C1=O	i	i	46	i	34	i
COc1ccc(C(=O)Nc2cnc3sc(C)nn3c2=O)cc1	i	i	46.2	i	24.0	i
Cc1cccc(OCC(=O)Nc2nccs2)c1C	i	i	67.3	i	66.9	i
O=C(Nc1cc(Cl)ccc1Cl)c1ccco1	i	i	nt	i	i	i
SMILES	LmPK inhibitor	Tb PYK inh	Shiga toxin inh	FBPA Giardia inh	CHX counter	RE007 growth inh
O=C(Nc1cccc(-c2cn3ccccc3n2)c1)c1cccc(Cl)c1	i	i	i	i	i	i
COCC(=O)N(C)C[C@@H]1Oc2cc(-c3ccc(F)cc3)ccc2S(=O)(=O)N([C@H](C)CO)C[C@H]1C	nt	i	nt	nt	nt	i
CCCCCCCCCCCCC/C=C/[C@@H](O)[C@@H](N)CO	nt	i	nt	i	nt	i
COc1ccc(-c2csc(N(C)C(=O)c3cccs3)n2)cc1	i	i	32.5	i	22.5	i
CCN(CC)C(=O)CC(c1ccc(OC)cc1)c1c(OC)cc(OC)c2c(-c3ccccc3)cc(=O)oc12 (configuration not stated)	nt	nt	i	i	i	nt
Cc1ccn2cc(-c3cnoc3C)nc2c1	?	i	i	i	i	i
Cn1c(=O)c2[nH]c(=S)n(Cc3ccccc3)c2n(C)c1=O	nt	16µM	nt	nt	nt	i
O=C(Nc1ccccc1C(F)(F)F)c1cc2ccccn2n1	nt	i	nt	nt	nt	nt
CCc1ccc(NC(=O)C2CCCN(c3nn4cc(-c5ccc(OC)cc5)nc4s3)C2)cc1 (configuration not stated)	nt	i[15.4 µM]	nt	nt	nt	nt
O=c1onc2cnc3ccccc3n12	nt	nt	nt	i	nt	nt
Cc1ccc(SCC(Cc2ccccc2)N2CCN(CCc3ccccc3)CCC2=O)cc1 (configuration not stated)	nt	nt	i	i	i	nt
CCc1ccc(-c2ccc3nnc(SC)n3n2)cc1	i	i	i	i	22	i
Cc1cccc(NS(=O)(=O)c2ccc3c(c2)n(C)c(=O)n3C)c1C	nt	i	nt	nt	nt	nt
O=C(COc1ccc([N+](=O)[O-])cc1Cl)N1CCc2ccccc21	nt	i	nt	nt	nt	i
O=C(Nc1nc(-c2ccccn2)cs1)c1ccc(Cl)s1	i	i	i	?	i	i
